The assay relates to Trichoderma virens ATCC 9645. Nature of the assay: growth yield (OD600) with compound + IPBC relative to untreated control; higher = less growth inhibition. The note with it: compound concentration: 100 uM, IPBC concentration: 200 ng/ml. In outline:
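A biocide at 200 ng ml^−1 was co-applied to some wells, and library compounds were present in all test wells at 100 μM final. The wells held 100 μl of Trichoderma virens ATCC 9645 spores at 15,000 spores ml^−1 in potato dextrose broth, grown at 30 °C in 96-well plates, with OD600 read at 40 h and 72 h. Results are relative growth against the control without either agent, averaged across duplicate screens.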

Where a name gives a salt, the structure may show the parent alone. ± gives the standard error. Screen size: about 1,300 compounds; about 130 (10%) showed an effect of 50% or more. The full list was thinned out, with strong results kept by preference.

Regarding `O=C1CN(/N=C/c2ccc(-c3ccc([N+](=O)[O-])cc3)o2)C(=O)N1` [Dantrolene sodium salt] + CCCCNC(=O)OCC#CI [3-iodo-2-propynyl butylcarbamate (IPBC)], the growth yield came to 103 ± 3.8% (40 h) and 104 ± 3.1% (72 h).

Regarding `CCCCC(CC)CNC(=N)NC(=N)NCCCCCCNC(=N)NC(=N)NCC(CC)CCCC` (stereo not drawn) [Alexidine dihydrochloride] + CCCCNC(=O)OCC#CI [3-iodo-2-propynyl butylcarbamate (IPBC)], the growth yield by setting is: (40 h) 2.5415 ± 3.6e-15%; (72 h) 2.94 ± 0.21%.

Regarding `Cn1c(=O)c2c(ncn2CC(=O)O)n(C)c1=O` [Acefylline] + CCCCNC(=O)OCC#CI [3-iodo-2-propynyl butylcarbamate (IPBC)], the growth yield runs as follows: (40 h) 90.1 ± 2.1%; (72 h) 91.1 ± 2%.

In the case of `NCC(CC(=O)O)c1ccc(Cl)cc1` (racemic) [Baclofen (R,S)] + CCCCNC(=O)OCC#CI [3-iodo-2-propynyl butylcarbamate (IPBC)], the growth yield runs as follows: (40 h) 96.1 ± 4%; (72 h) 96.8 ± 3.2%.

Turning to `O=C(O)c1cccnc1` [Niacin] + CCCCNC(=O)OCC#CI [3-iodo-2-propynyl butylcarbamate (IPBC)], the growth yield runs as follows: (40 h) 105 ± 1.9%; (72 h) 102.8 ± 0.84%.

Turning to `CC(=O)Oc1ccccc1C(=O)Oc1ccccc1C(=O)O` [Acetylsalicylsalicylic acid] + CCCCNC(=O)OCC#CI [3-iodo-2-propynyl butylcarbamate (IPBC)], the growth yield runs as follows: (40 h) 85 ± 1.8%; (72 h) 89.7 ± 2.2%.

`O=C(Oc1cccc2cccnc12)c1ccccc1` [Benzoxiquine] + CCCCNC(=O)OCC#CI [3-iodo-2-propynyl butylcarbamate (IPBC)]: the growth yield is, setting by setting: (40 h) 36.4 ± 0.48%; (72 h) 65.5 ± 0.73%.

Take `Fc1ccc([C@@H]2CCNC[C@H]2COc2ccc3c(c2)OCO3)cc1` [Paroxetine Hydrochloride] + CCCCNC(=O)OCC#CI [3-iodo-2-propynyl butylcarbamate (IPBC)]: the growth yield (40 h) came out at 68 ± 4.8% and the growth yield (72 h) turned out to be 92.5 ± 2.5%.

Take `O=C(O)CNC(=O)C(CS)Cc1ccccc1` (stereo not drawn) [Thiorphan] + CCCCNC(=O)OCC#CI [3-iodo-2-propynyl butylcarbamate (IPBC)]: the growth yield is 88.16 ± 0.48% (40 h) and 90% (72 h).

As to `C/C(=C(\CCOP(=O)(O)O)SC(=O)c1ccccc1)N(C=O)Cc1cnc(C)nc1N` [Benfotiamine] + CCCCNC(=O)OCC#CI [3-iodo-2-propynyl butylcarbamate (IPBC)], the growth yield by setting is: (40 h) 89.6 ± 4.1%; (72 h) 90.3 ± 3.7%.

As for `COc1cc(C)nc(-n2nc(C)cc2OC)n1` [Epirizole] + CCCCNC(=O)OCC#CI [3-iodo-2-propynyl butylcarbamate (IPBC)], the growth yield reads like this: (40 h) 92.3 ± 7.5%; (72 h) 101 ± 6.2%.

Turning to `C[C@@H](CN1CC(=O)NC(=O)C1)N1CC(=O)NC(=O)C1` [Dexrazoxane hydrochloride] + CCCCNC(=O)OCC#CI [3-iodo-2-propynyl butylcarbamate (IPBC)], the growth yield (40 h) was determined as 109.4 ± 0.48% and the growth yield (72 h) came out at 106 ± 4.2%.

As for `Cc1ccc(C(=O)c2cc(O)c(O)c([N+](=O)[O-])c2)cc1` [Tolcapone] + CCCCNC(=O)OCC#CI [3-iodo-2-propynyl butylcarbamate (IPBC)], the growth yield (40 h) stood at 47.5 ± 3.3% and the growth yield (72 h) was determined as 56 ± 2.7%.

Consider `CCN(CC)C(=O)/C(C#N)=C/c1cc(O)c(O)c([N+](=O)[O-])c1` [Entacapone] + CCCCNC(=O)OCC#CI [3-iodo-2-propynyl butylcarbamate (IPBC)], for which the growth yield (40 h) amounted to 88 ± 0.64% and the growth yield (72 h) was 80.4 ± 1.4%.

Consider `NC[C@@H]1O[C@@H](O[C@H]2[C@H](O)[C@@H](O[C@H]3O[C@H](CO)[C@@H](O)[C@H](N)[C@H]3O)[C@H](N)C[C@@H]2N)[C@@H](O)[C@H](O)[C@H]1O` [Kanamycin A sulfate] + CCCCNC(=O)OCC#CI [3-iodo-2-propynyl butylcarbamate (IPBC)], for which the growth yield was 87.2 ± 9.4% (40 h) and 93.4 ± 4.7% (72 h).

Regarding `c1ccc(CN(CC2=NCCN2)c2ccccc2)cc1` [Antazoline hydrochloride] + CCCCNC(=O)OCC#CI [3-iodo-2-propynyl butylcarbamate (IPBC)], the growth yield was 82.76 ± 0.79% (40 h) and 94.28 ± 0.94% (72 h).

For `C#C[C@]1(O)CC[C@H]2[C@@H]3CCC4=CC(=O)CC[C@]4(C)[C@H]3CC[C@@]21C` [Ethisterone] + CCCCNC(=O)OCC#CI [3-iodo-2-propynyl butylcarbamate (IPBC)], the growth yield runs as follows: (40 h) 105 ± 2.7%; (72 h) 105 ± 3.2%.

For the compound `C=CCN1CCCC1CNC(=O)c1cc2nn[nH]c2cc1OC` (stereo not drawn) [Alizapride hydrochloride] + CCCCNC(=O)OCC#CI [3-iodo-2-propynyl butylcarbamate (IPBC)], the growth yield (40 h) turned out to be 111.5 ± 0.32% and the growth yield (72 h) turned out to be 107%.

Consider `OC(CNCC(O)C1CCc2cc(F)ccc2O1)C1CCc2cc(F)ccc2O1` (stereo not drawn) [Nebivolol hydrochloride] + CCCCNC(=O)OCC#CI [3-iodo-2-propynyl butylcarbamate (IPBC)], for which the growth yield by setting is: (40 h) 11.3 ± 4.3%; (72 h) 63.7 ± 18%.

Turning to `NC(=O)c1cccnc1` [Nicotinamide] + CCCCNC(=O)OCC#CI [3-iodo-2-propynyl butylcarbamate (IPBC)], the growth yield runs as follows: (40 h) 106 ± 4.8%; (72 h) 101.4 ± 0.94%.

On to `C=CC1=C(C(=O)O)N2C(=O)[C@@H](NC(=O)/C(=N\OCC(=O)O)c3csc(N)n3)[C@H]2SC1` [Cefixime] + CCCCNC(=O)OCC#CI [3-iodo-2-propynyl butylcarbamate (IPBC)], for which the growth yield (40 h) came to 104.8 ± 0.64% and the growth yield (72 h) amounted to 103%.

For `Clc1cc(Cl)c(OCC#CI)cc1Cl` [Haloprogin] + CCCCNC(=O)OCC#CI [3-iodo-2-propynyl butylcarbamate (IPBC)], the growth yield (40 h) came out at 5.24 ± 0.48% and the growth yield (72 h) is 2.83 ± 1.6%.

Consider `CC1=Nc2ccc(Cl)cc2S(=O)(=O)N1` [Diazoxide] + CCCCNC(=O)OCC#CI [3-iodo-2-propynyl butylcarbamate (IPBC)], for which the growth yield is, setting by setting: (40 h) 97.4 ± 4%; (72 h) 100.8 ± 0.94%.

As to `CC[C@H]1OC(=O)[C@H](C)[C@@H](O[C@H]2C[C@@](C)(OC)[C@@H](O)[C@H](C)O2)[C@H](C)[C@@H](O[C@@H]2O[C@H](C)C[C@H](N(C)C)[C@H]2O)[C@](C)(O)C[C@@H](C)/C(=N\OCOCCOC)[C@H](C)[C@@H](O)[C@]1(C)O` [Roxithromycin] + CCCCNC(=O)OCC#CI [3-iodo-2-propynyl butylcarbamate (IPBC)], the growth yield (40 h) was 97.2 ± 9.5% and the growth yield (72 h) came to 96.4 ± 4.3%.

With `OC(c1ccccc1)(c1ccccc1)C1CCNCC1` [Azacyclonol] + CCCCNC(=O)OCC#CI [3-iodo-2-propynyl butylcarbamate (IPBC)], the growth yield is 80.06 ± 0.32% (40 h) and 91.2 ± 1.5% (72 h).

On to `CC(C)(C(=O)O)c1ccc(C(O)CCCN2CCC(C(O)(c3ccccc3)c3ccccc3)CC2)cc1` (stereo not drawn) [Fexofenadine hydrochloride] + CCCCNC(=O)OCC#CI [3-iodo-2-propynyl butylcarbamate (IPBC)], for which the growth yield was 89.3 ± 5.4% (40 h) and 95.5 ± 7.2% (72 h).

Take `CC(C)(C)c1ccc(C(O)CCCN2CCC(C(O)(c3ccccc3)c3ccccc3)CC2)cc1` (stereo not drawn) [Terfenadine] + CCCCNC(=O)OCC#CI [3-iodo-2-propynyl butylcarbamate (IPBC)]: the growth yield (40 h) worked out at 47.2 ± 9.1% and the growth yield (72 h) was found to be 90.09 ± 0.73%.

On to `C[N+]12CCC(CC1)C(OC(=O)C(O)(c1ccccc1)c1ccccc1)C2` (stereo not drawn) [Clidinium bromide] + CCCCNC(=O)OCC#CI [3-iodo-2-propynyl butylcarbamate (IPBC)], for which the growth yield is, setting by setting: (40 h) 95.8 ± 11%; (72 h) 95.8 ± 6.6%.

`O=C(NCCN1CCOCC1)c1ccc(Cl)cc1` [Moclobemide] + CCCCNC(=O)OCC#CI [3-iodo-2-propynyl butylcarbamate (IPBC)]: the growth yield is, setting by setting: (40 h) 81.6 ± 4.8%; (72 h) 89.7 ± 2%.

Regarding `Cc1c(N)c(=O)n(-c2ccccc2)n1C` [Ampyrone] + CCCCNC(=O)OCC#CI [3-iodo-2-propynyl butylcarbamate (IPBC)], the growth yield (40 h) was found to be 104 ± 3.8% and the growth yield (72 h) was determined as 105 ± 1.8%.

Consider `CN(CCOc1ccc(NS(C)(=O)=O)cc1)CCc1ccc(NS(C)(=O)=O)cc1` [Dofetilide] + CCCCNC(=O)OCC#CI [3-iodo-2-propynyl butylcarbamate (IPBC)], for which the growth yield runs as follows: (40 h) 88.79 ± 0.79%; (72 h) 90.3 ± 2%.

On to `CCCCOc1cc(C(=O)OCCN(CC)CC)ccc1N` [Benoxinate hydrochloride] + CCCCNC(=O)OCC#CI [3-iodo-2-propynyl butylcarbamate (IPBC)], for which the growth yield (40 h) stood at 84.82 ± 0.64% and the growth yield (72 h) turned out to be 91.24 ± 0.63%.

Turning to `CCCCCCCN(CC)CCCC(O)c1ccc(NS(C)(=O)=O)cc1` (stereo not drawn) [Ibutilide fumarate] + CCCCNC(=O)OCC#CI [3-iodo-2-propynyl butylcarbamate (IPBC)], the growth yield (40 h) came out at 85 ± 1.4% and the growth yield (72 h) stood at 88.1 ± 0.63%.

`CCCCc1oc2ccccc2c1C(=O)c1cc(I)c(OCCN(CC)CC)c(I)c1` [Amiodarone hydrochloride] + CCCCNC(=O)OCC#CI [3-iodo-2-propynyl butylcarbamate (IPBC)]: the growth yield was 2.06 ± 0.16% (40 h) and 2.41 ± 0.1% (72 h).

On to `CCCCc1oc2ccc(NS(C)(=O)=O)cc2c1C(=O)c1ccc(OCCCN(CCCC)CCCC)cc1` [Dronedarone hydrochloride] + CCCCNC(=O)OCC#CI [3-iodo-2-propynyl butylcarbamate (IPBC)], for which the growth yield (40 h) was found to be 6.51 ± 0.16% and the growth yield (72 h) was 3.25 ± 0.32%.

In the case of `CCCCOc1cc(C(=O)NCCN(CC)CC)c2ccccc2n1` [Dibucaine] + CCCCNC(=O)OCC#CI [3-iodo-2-propynyl butylcarbamate (IPBC)], the growth yield reads like this: (40 h) 85 ± 1.4%; (72 h) 94.18 ± 0.21%.

For the compound `CCCCC1=NC2(CCCC2)C(=O)N1Cc1ccc(-c2ccccc2-c2nnn[nH]2)cc1` [Irbesartan] + CCCCNC(=O)OCC#CI [3-iodo-2-propynyl butylcarbamate (IPBC)], the growth yield runs as follows: (40 h) 96.6 ± 6.7%; (72 h) 95.8 ± 3.5%.

As for `NS(=O)(=O)c1cc2c(cc1Cl)N=C(CSCc1ccccc1)NS2(=O)=O` [Benzthiazide] + CCCCNC(=O)OCC#CI [3-iodo-2-propynyl butylcarbamate (IPBC)], the growth yield is 89.9 ± 0.32% (40 h) and 94.8 ± 1.3% (72 h).

As to `O=C(OCC(O)CO)c1ccccc1Nc1ccnc2cc(Cl)ccc12` (stereo not drawn) [Glafenine hydrochloride] + CCCCNC(=O)OCC#CI [3-iodo-2-propynyl butylcarbamate (IPBC)], the growth yield came out at 84.3 ± 2.4% (40 h) and 97.3 ± 1.3% (72 h).
